Screening data deposited in PubChem by several laboratories.
eLon inh: inhibits E. coli Lon protease. purified E. coli Lon protease, fluorescence polarization. inhibition, % at 7.94 µM. 360,000 tested, 0.42% active. P0A9M0; in the data active = inhibition above about 13%, passing the limit was not always enough
RTF Ca sens act: increases calcium sensitivity of human cardiac regulated thin filaments | IANBD-labeled TnC RTF fluorescence at EC20 calcium; 0% EC20 calcium, 100% full calcium | activation, % at 7.2 µM | 340,000 tested, 0.24% active | AID 493008;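 active = activation above the mean over all tested compounds plus 3 SD, cut at about 30% in these data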;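 note: rise in fluorescence read as greater calcium sensitivity of cardiac thin filaments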
Cardiac RTF inh: cardiac RTF calcium desensitization | IANBD-labeled cardiac RTF, Ca2+ fluorescence | inhibition, % at 7.15 µM | 340,000 tested, 0.12% active;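 active = inhibition above the mean inhibition of all tested compounds plus 3 SD, cut at about 17% in these data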;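 note: assay run at fixed EC70 calcium of 1.6 mM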
Keap1-Nrf2 PPI: Keap1-Nrf2 (human) interaction inhibition | Keap1 Kelch-Nrf2 peptide fluorescence polarization, 1536-well | 340,000 tested, 0.15% active | inhibition, % at 9.4 µM; in the data active = inhibition above about 12%;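 note: human Keap1 Kelch domain with fluorescein labeled Nrf2 9mer peptide probe; higher means more block of Keap1 binding to Nrf2 peptide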
Target sequence (Q14145 whole entry, looked up, the tested form may be a part): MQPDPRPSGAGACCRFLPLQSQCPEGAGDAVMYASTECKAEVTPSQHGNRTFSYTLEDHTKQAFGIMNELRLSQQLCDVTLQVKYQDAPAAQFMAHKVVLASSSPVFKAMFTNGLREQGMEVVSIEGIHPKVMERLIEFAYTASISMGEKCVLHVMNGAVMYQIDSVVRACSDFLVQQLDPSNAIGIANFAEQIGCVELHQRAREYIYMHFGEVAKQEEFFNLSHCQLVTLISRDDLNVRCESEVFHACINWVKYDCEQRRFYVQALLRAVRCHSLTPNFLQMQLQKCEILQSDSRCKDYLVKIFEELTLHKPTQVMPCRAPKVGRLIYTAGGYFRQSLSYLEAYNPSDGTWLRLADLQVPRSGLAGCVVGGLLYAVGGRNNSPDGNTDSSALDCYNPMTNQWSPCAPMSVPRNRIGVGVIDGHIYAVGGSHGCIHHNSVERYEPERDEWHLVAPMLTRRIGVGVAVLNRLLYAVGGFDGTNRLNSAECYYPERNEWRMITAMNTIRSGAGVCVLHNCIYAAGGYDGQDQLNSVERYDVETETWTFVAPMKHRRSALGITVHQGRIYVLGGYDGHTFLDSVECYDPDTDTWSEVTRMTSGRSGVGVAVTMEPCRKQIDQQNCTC
C-LANA FP: KSHV C-LANA DNA binding inhibition | 340,000 tested, 0.078% active | MBP-C-LANA/FAM-LBS DNA binding, fluorescence polarization | inhibition, % at 9 µM | AID 504423;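 active = highest replicate inhibition at or above 60% at 9 µM, even if other replicates fall short; inactive = all replicates below 60% inhibition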
RTF inh confirm: cardiac RTF calcium sensitivity inhibition, confirmation. reconstituted cardiac thin filaments, calcium sensitivity fluorescence. shares compounds with Cardiac RTF inh. 360 tested, 8% active. inhibition, % at 7.15 µM; in the data active = inhibition above about 18%
Numbers stand for hits; . = inactive; / = no result shown. Compounds with a hit are over-represented: about 0.82% of the library has one in this group of screens.

SMILES | eLon inh | RTF Ca sens act | Cardiac RTF inh | Keap1-Nrf2 PPI | C-LANA FP | RTF inh confirm
C=CCNC(=S)Nc1cccc2ccccc12 | . | . | 19.6 | . | . | .
O=C1CCC(=O)N1c1nc2n(n1)C(c1ccccc1)C=C(c1ccc(Br)cc1)N2 (stereo not given) | . | . | . | . | . | /
O=C(CSc1nc2ccccc2n1CCc1ccccc1)c1ccc(O)c(O)c1 | . | . | 18 | . | . | .
CC(C)(O)c1cc2ccc(C#Cc3ccsc3)cc2c(=O)o1 | . | . | . | . | . | /
O=C1C(=NO)CCc2ccccc21 | . | . | . | . | . | /
COC(=O)c1cc2oc(C)cc2n1CC(=O)N(C)c1ccccc1 | . | . | 17.1 | . | . | .
Cc1ccccc1Oc1ccc2c(c1)[C@@H]1C[C@H]3[C@@H](C(=O)N1CC2)[C@H](C)ON3C | . | . | . | . | . | /
COc1ccccc1CN(C)CC(=O)Nc1ccc(Cl)cc1C(F)(F)F | . | . | 18 | . | . | .
Cc1ccc(N2C(=O)C3C(C(=O)c4ccccc4)=NN(c4ccccc4)C3C2=O)cc1 (stereo not given) | . | . | . | . | . | /
COc1ccc(Cc2c(-c3ccccc3)nc3ccc(Br)cn23)c(C)c1 | . | / | / | / | / | /
CCc1nc2c(OCc3ccc(C(F)(F)F)cc3)cccn2c1N(C)C(=O)c1ccncc1 | . | / | / | / | / | /
Cc1c(C(=O)NCc2cccc(C(F)(F)F)c2)sc(=O)n1Cc1cccc(F)c1 | . | / | / | / | / | /
CCOC(=O)c1c(N)sc2c(OC)c(Br)ccc12 | . | . | 20.8 | . | . | .
Nc1nnnn1/N=C/c1cc(Cl)ccc1O | . | . | . | . | . | /
Cc1cccc(-c2cccc3nccn23)c1 | . | / | / | / | / | /
O=C(CCC(=O)OCC(=O)c1ccc(C(F)(F)F)cc1)OCC(=O)c1ccc(C(F)(F)F)cc1 | . | / | / | / | / | /
Oc1ccc2ccccc2c1N=Nc1ccc(F)cc1 | . | . | . | . | . | /
CC(O)(c1ccc(F)c(F)c1)c1nc(-c2cc3ccccc3o2)cs1 (stereo not given) | . | / | / | / | / | /
Cc1cccc(NC(=O)CCN2CCCC(C)C2)c1 (stereo not given) | . | . | 59 | . | . | .
CC(=O)c1c(C)[nH]c(C(=O)CSc2nnc(-c3ccco3)n2Cc2ccccc2)c1C | . | . | . | . | . | /
COCOCCn1cc(CN2CCS(=O)(=O)N(Cc3ccc(-c4ccc(Cl)c(Cl)c4)cc3)C(C)C2=O)nn1 (stereo not given) | . | / | / | / | / | /
CNC(=O)Oc1ccc2c(c1)[C@]1(C)CCN(C)C1N2C (stereo not given in full) | . | . | 17 | . | . | .
COc1ccccc1Nc1ccc2c(O)cc(S(=O)(=O)O)cc2c1 | . | . | 18.3 | . | 119.1 | .
CN(C)CCNC(=O)c1cccc(-c2cccc3nncn23)c1 | . | / | / | / | / | /
NC(=O)CSc1oc(-c2ccco2)nc1S(=O)(=O)c1ccc(F)cc1 | . | . | 18 | . | . | .
SMILES | eLon inh | RTF Ca sens act | Cardiac RTF inh | Keap1-Nrf2 PPI | C-LANA FP | RTF inh confirm
O=C(CSc1ccc(-c2nc3ccccc3[nH]2)cn1)Nc1ccc2c(c1)OCCO2 | . | . | 20.7 | . | . | .
CCN1C(=O)c2ccccc2S(=O)c2ccc(C(=O)N3CCN(C(=O)c4ccco4)CC3)cc21 (stereo not given) | . | . | . | . | . | /
O=C(Nc1cccc(C(F)(F)F)c1)Nc1nnc([C@@H]2C[C@H](O)[C@@H](CO)O2)s1 | . | / | / | / | / | /
C[C@H]1COc2cccc(N(C)CCO)c2S(=O)(=O)N1 | . | / | / | / | / | /
NS(=O)(=O)c1ccc(N2N=C(c3ccccc3)CC2c2ccc(Br)cc2)cc1 (stereo not given) | . | / | / | / | / | /
Cc1cc2cc(CNC(=O)NC3CCCCC3)ccc2n1C | . | . | . | . | . | /
O=C(CC1CCCC1)N1CCN(S(=O)(=O)c2ccc(F)cc2)CC1 | . | . | . | . | . | /
CC(C)CNC(=O)C1(C)CCN1C(=O)c1ccc(C(C)(C)C)cc1 (stereo not given) | . | / | / | / | / | /
CCCS(=O)(=O)N1CCC(C(=O)NCCCN2CCCC2=O)CC1 | . | . | 19.1 | . | . | .
O=C(Nc1ccc(N=Nc2ccccc2)c(NC(=O)C2CCCO2)c1)C1CCCO1 (stereo not given) | . | . | 21 | . | . | .
CC[C@@H](C(=O)[C@@H](C)[C@@H](O)[C@H](C)[C@@H]1O[C@@H]([C@@H](CC)C(=O)O)CC[C@@H]1C)[C@H]1O[C@]2(C=C[C@@H](O)[C@]3(CC[C@@](C)([C@H]4CC[C@](O)(CC)[C@H](C)O4)O3)O2)[C@H](C)C[C@@H]1C | . | . | 20 | . | . | .
CCOC(=O)c1c(C=O)c(C)n(Cc2ccccc2Cl)c1C | . | . | 17.7 | . | . | .
CCCCC(CC)CN=C(N)NC(N)=NCCCCCCN=C(N)NC(N)=NCC(CC)CCCC (stereo not given) | . | . | 23 | . | . | .
Nc1c(C(=O)NC2CC2)sc2nc3c(c(-c4ccco4)c12)CC/C3=C/c1ccco1 | . | . | 30.8 | . | . | 98.2
O=C(CS(=O)(=O)c1ccccc1)Nc1ccc(S(=O)(=O)Nc2ncccn2)cc1 | . | . | . | . | . | /
O=C(Cn1nnc2ccccc2c1=O)Nc1ccc(S(=O)(=O)N2CCOCC2)cc1 | . | . | 17.2 | . | . | .
Cc1c(Cl)cccc1NS(=O)(=O)c1ccc2c(c1)C1C=CCC1C(c1ccc(C(=O)O)cc1)N2 (stereo not given) | . | . | 30.9 | . | 110.8 | .
C#Cc1ccc(NC(=O)C2(C)CCN2C(=O)CC(c2ccccc2)c2ccccc2)cc1 (stereo not given) | . | / | / | / | / | /
CCCCC(=O)N/N=C/c1ccc(-c2ccc([N+](=O)[O-])cc2)o1 | . | . | . | . | . | /
CCOC(=O)Cn1nc(C)cc1NC(=O)c1cccnc1 | . | . | 20.7 | . | . | .
Cc1nn(CC(=O)NCCCN2CCCC2)c(=O)c2nn(-c3ccccc3)c(C)c12 | . | . | 19.3 | . | . | .
CC1=CC(C)(C)C(C(=O)O)C(C(=O)O)C1 (stereo not given) | . | . | 18 | . | . | .
O=C(COC(=O)CCSc1ccc(Cl)cc1)NCc1ccccc1Cl | . | . | 17.6 | . | . | .
N#Cc1c(F)cccc1N1CCN(Cc2ccc3c(c2)OCO3)CC1 | . | . | 17.9 | . | . | .
CCc1oc2ccccc2c1C(=O)c1cc(Br)c(O)c(Br)c1 | . | . | 18 | . | . | .
Cc1ccc(/C=N/NC(=O)CNC(=O)COc2ccc(Cl)cc2)o1 | . | . | 18.2 | . | . | .
COCCn1c(SCC(=O)Nc2ccc(NC(C)=O)cc2)nc2c([nH]c3ccccc32)c1=O | . | . | 19.0 | . | . | .
COc1cc(/C=N/NC(=O)c2c(C)nnn2-c2nonc2N)ccc1O | . | . | 17.5 | . | . | .
O=C1N[C@@H](Cc2ccccc2)C(=O)N2[C@@H]3N(S(=O)(=O)c4ccccc4)c4ccccc4[C@]3(Br)C[C@@H]12 | . | . | . | . | . | /
